Records with an inconclusive call do not appear. The source made the active and inactive calls.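 How the source made its calls, unless noted: active means aptamer binding inhibition above 30%, about 3 SD of noise from non-fluorescent compounds; inactive means inhibition at or below 30%.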

A short description of assay [1]: yeast TOR pathway RPL19A-GFP modulators, primary screen, cell-based, S. cerevisiae, multiplex flow cytometry (AID 1862; in the data active means percent of DMSO control GFP below about 86%;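 further: lower values mimic rapamycin by blocking the RPL19A rise seen in DMSO cells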). The note with it: S. cerevisiae RPL19A-GFP strain, flow cytometry fluorescence, 3 h; at 10 µM; stronger effect = lower value.
A short description of assay [2]: modulators of MEP2-GFP levels in yeast, primary screen, S. cerevisiae, multiplex flow cytometry (AID 1867;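 active means GFP response, as percent of the DMSO control, above the screen-wide mean plus 3 SD, about 139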;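 further: median GFP channel fluorescence of barcode-gated MEP2-GFP cells measured by flow cytometry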). The note with it: S. cerevisiae MEP2-GFP strain, 3 h, at 10 µM, stronger effect = higher value, 100% means same as DMSO wells. For orientation: Flow cytometry measures light scatter and fluorescence of single cells or particles in a stream.
Assay [3] in a line: modulators of CIT2-GFP expression in yeast, primary screen, S. cerevisiae, GFP fusion, multiplex flow cytometry (AID 1870;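 active means percent response above a set limit, the screen-wide mean plus 3 SD, cut at about 130% in these data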;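 further: barcoded CIT2-GFP strain pooled with four other GFP strains with rapamycin as positive control; median GFP fluorescence per well over plate mean of DMSO wells so 100% = DMSO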). To be noted: 3 h, at 10 µM, stronger effect = higher value.
A short description of assay [4]: modulators of LAP4-GFP expression in yeast, primary screen, S. cerevisiae, multiplex flow cytometry (AID 1873;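 active means GFP signal, as percent of the solvent control, above the screen mean plus 3 SD, about 149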). To be noted: 3 h, at 10 µM, stronger effect = higher value.
Assay [5] in a line: modulators of AGP1-GFP expression in yeast TOR pathway, primary screen, cell-based, multiplex flow cytometry, S. cerevisiae (AID 1887;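 active means GFP signal above the screen-wide mean plus 3 SD, that is over about 124.5% of the solvent control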;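 further: AGP1-GFP fusion strain of S. cerevisiae within a five-strain barcoded multiplex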). The note with it: 3 h, at 10 µM, stronger effect = higher value.
Assay [6] can be described thus: inhibitors of CD8+ T cell-vesicle binding, pilot screen, LFA-1/ICAM-1 modulator project, MLPCN validation set, flow cytometry (AID 2523;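 active means response below a set limit, under 55% cells CD8-positive and vesicle-bound, and CD8 cells' 90th-percentile brightness under 279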;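 on vesicle binding response: mean PE anti-B7-1 fluorescence of CD8+ cells relative to row control; 100% = QL9-loaded vesicles with DMSO vehicle in the same plate row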). The note with it: 2C mouse CD8+ T cells, at 7 µM, stronger effect = lower value; double positive events: measured here: CD8+/vesicle+ event percentage.
Assay [7] has as its target Integrin beta-1 (Homo sapiens) + Integrin alpha-4 (Homo sapiens) (UniProt P13612+P05556). In words: inhibition of HUTS-21 binding to VLA-4, pilot screen, VLA-4 allosteric modulator project, U937 cells, HUTS-21 mAb, flow cytometry, validation set (AID 2674;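 active means inhibition above 50%, about 3 SD of the validation set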;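 further: antibody binding induced by the VLA-4 ligand LDV present at three times its Kd; 0% = LDV ligand with antibody and no compound and 100% = antibody without LDV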). The note with it: HUTS-21 LIBS mAb binding, at 6.7 µM, stronger effect = higher value, binding induced by LDV ligand.
Assay [8] can be described thus: superoxide lowering in aged yeast cells, pilot screen, validation compound set (AID 2706;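 active means superoxide response below 65% of plate, a cut near 3 SD across the whole screen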;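 further: yeast exposed to compound for one week at 30 degrees C before staining; 100% = mean of all compound wells on the same plate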). To be noted: S. cerevisiae aging, superoxide DHE fluorescence; at 10 µM; stronger effect = lower value.
Assay [9] concerns the target Beta-adrenergic receptor kinase 1 (Homo sapiens) (UniProt P25098). In words: GRK2 binders displacing RNA aptamer, biochemical, validation, human GRK2, bead flow cytometry (AID 488806). The note with it: bead-bound GRK2, FAM-aptamer displacement, at 10 µM, stronger effect = higher value.
Assay [10] deals with Beta-2 adrenergic receptor (Homo sapiens) (UniProt P07550). The assay can be described thus: beta2AR agonists driving receptor internalization, pilot screen, cell-based, FAP fluorogen, flow cytometry, validation set (AID 504459;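 active means percent response above 42, roughly 3 SD of non-fluorescent test compounds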;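 further: agonist-driven loss of surface beta2AR via internalization measured by FAP dye flow cytometry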). The note with it: Am2.2-beta2AR cells, FAP surface receptor flow cytometry; at 10 µM; stronger effect = higher value.
Sequence of Beta-2 adrenergic receptor (Homo sapiens) (P07550 whole entry, looked up): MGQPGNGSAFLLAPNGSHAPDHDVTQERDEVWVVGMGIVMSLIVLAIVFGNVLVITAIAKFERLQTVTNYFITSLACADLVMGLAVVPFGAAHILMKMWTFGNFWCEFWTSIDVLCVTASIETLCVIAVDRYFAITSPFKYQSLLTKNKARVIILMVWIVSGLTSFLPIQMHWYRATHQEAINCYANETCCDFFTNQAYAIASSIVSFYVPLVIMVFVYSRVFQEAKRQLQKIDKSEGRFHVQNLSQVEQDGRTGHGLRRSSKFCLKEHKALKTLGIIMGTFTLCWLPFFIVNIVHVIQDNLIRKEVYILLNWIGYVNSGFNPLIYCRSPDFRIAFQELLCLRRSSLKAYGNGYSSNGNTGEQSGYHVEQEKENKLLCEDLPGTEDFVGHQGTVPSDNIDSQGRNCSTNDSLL
Assay [11] addresses AP-2 complex subunit beta (Homo sapiens) (UniProt P63010). The assay can be described thus: inhibitors of arrestin peptide binding to AP2, pilot screen, biochemical, validation set, GST-AP2 beads, flow cytometry (AID 504541;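 active means inhibition above 54%, about 3 SD of non-fluorescent compounds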;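 further: AP2 carries R879A mutation and is captured from E. coli lysate; bead-bound FITC arrestin peptide fluorescence measuring arrestin peptide binding to AP2; 0% = DMSO wells and 100% = excess unlabeled arrestin peptide control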). To be noted: FITC arrestin peptide, at 10 µM, stronger effect = higher value, AP2 beta2 appendage fragment, R879A mutant.
The nature of assay [12]: yeast V-ATPase proton transport modulators, S. cerevisiae, pHLuorin, HTS validation (AID 504600; in the data active means response above about 15%;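 further: plate controls were DMSO for no effect and reference compound for full effect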). The note with it: S. cerevisiae pHLuorin cytosolic pH, at 10 µM, stronger effect = higher value.
Assay [13] has as its system anti-desmoglein-3 scFv antibody binding to human DSG3. In words: inhibitors of anti-DSG3 scFv binding to DSG3, pilot screen, biochemical, validation compound set, bead-based, flow cytometry (AID 588368;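 active means binding below the plate cutoff, the plate median minus 3 SD, with a reading above zero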;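 further: signal is the median channel fluorescence of bead-bound GFP antibody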). The note with it: Protein G beads, DSG3-Fc, scFv-GFP binding, at 10 µM, stronger effect = lower value.
The nature of assay [14]: inhibitors of fungal efflux pumps CDR1, CDR2, MDR1, pilot screen, validation compound set, multiplex, phenotypic (AID 588506;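 active means efflux inhibition above 0.42, the validation set average plus 4 SD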;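 further: Nile Red retained in cells so higher fluorescence means more efflux inhibition; 0 = negative control wells and 1 = enniatin B 25 µM full block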). To be noted: S. cerevisiae pump-expressing triplex, Nile Red efflux flow cytometry; at 10 µM; stronger effect = higher value; the pumps come from Candida albicans.
Assay [15] deals with ATP-binding cassette sub-family B member 6 (Homo sapiens) (UniProt Q9NP58). The assay can be described thus: ABCB6 transporter inhibitors, pilot screen, K562-ABCB6 cells, flow cytometry, validation set (AID 588550;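 active means inhibition above the screen-wide mean plus 3 SD, about 51%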;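 further: 0% = DMSO wells and 100% = benzethonium chloride 70 µM positive control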). To be noted: K562-ABCB6 porphyrin accumulation, 1 h, at 10 µM, stronger effect = higher value.
Sequence of ATP-binding cassette sub-family B member 6 (Homo sapiens) (Q9NP58 whole entry, looked up): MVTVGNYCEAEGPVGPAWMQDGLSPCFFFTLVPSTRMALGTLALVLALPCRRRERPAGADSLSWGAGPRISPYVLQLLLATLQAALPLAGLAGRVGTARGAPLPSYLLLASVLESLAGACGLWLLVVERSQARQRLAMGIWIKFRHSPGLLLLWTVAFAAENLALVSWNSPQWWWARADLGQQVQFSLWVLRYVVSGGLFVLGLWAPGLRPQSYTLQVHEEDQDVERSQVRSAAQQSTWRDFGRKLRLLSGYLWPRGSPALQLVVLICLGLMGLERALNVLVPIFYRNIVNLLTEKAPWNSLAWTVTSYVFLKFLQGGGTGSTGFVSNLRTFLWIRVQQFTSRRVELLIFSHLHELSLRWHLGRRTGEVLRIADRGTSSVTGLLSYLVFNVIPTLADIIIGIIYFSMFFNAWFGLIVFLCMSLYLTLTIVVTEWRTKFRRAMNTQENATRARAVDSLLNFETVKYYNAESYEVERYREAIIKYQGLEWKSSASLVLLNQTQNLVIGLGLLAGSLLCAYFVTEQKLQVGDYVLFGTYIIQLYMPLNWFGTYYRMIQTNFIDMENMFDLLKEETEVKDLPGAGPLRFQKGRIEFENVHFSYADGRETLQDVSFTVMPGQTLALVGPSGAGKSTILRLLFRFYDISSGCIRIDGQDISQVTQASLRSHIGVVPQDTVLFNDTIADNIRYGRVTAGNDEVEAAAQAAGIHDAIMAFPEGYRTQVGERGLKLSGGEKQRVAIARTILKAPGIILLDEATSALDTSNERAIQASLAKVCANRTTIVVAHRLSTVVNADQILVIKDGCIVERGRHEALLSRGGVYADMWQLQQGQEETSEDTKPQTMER
Assay [16] in a line: promoters of myeloid differentiation in arrested cells, primary screen, cell-based, GFP/MAC1 double positive, flow cytometry, validation set (AID 588685;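 active means differentiation response of at least 50%, scaled between solvent and reference control, from cells with both markers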;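 further: compound exposure lasts four days before antibody staining and flow analysis; 0% = DMSO wells and 100% = 5 µM fulvestrant positive control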). The note with it: ER-HoxA9 marrow cells, stronger effect = higher value, normalized: vehicle 0, fulvestrant 100.

Sequence of Beta-adrenergic receptor kinase 1 (Homo sapiens) (P25098 whole entry, looked up): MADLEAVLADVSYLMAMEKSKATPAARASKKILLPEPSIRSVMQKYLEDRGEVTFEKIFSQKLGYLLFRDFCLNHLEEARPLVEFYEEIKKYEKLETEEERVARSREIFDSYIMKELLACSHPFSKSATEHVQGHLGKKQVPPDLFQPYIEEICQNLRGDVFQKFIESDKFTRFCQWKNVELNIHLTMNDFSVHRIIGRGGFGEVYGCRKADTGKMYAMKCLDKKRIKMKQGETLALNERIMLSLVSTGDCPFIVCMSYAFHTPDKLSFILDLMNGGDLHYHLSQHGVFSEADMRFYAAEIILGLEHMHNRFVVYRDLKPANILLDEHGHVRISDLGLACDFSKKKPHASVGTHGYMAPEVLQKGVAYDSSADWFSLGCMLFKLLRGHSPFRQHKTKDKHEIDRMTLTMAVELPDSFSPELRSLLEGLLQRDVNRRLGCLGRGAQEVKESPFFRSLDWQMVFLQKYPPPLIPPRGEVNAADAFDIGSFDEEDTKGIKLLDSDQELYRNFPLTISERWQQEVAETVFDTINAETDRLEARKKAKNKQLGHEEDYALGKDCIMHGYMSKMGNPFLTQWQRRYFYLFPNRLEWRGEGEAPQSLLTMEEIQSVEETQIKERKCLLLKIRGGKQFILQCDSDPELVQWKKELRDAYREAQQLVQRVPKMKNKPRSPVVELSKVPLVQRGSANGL
Sequence of AP-2 complex subunit beta (Homo sapiens) (P63010 whole entry, looked up, the tested form may be a part, one chain of several): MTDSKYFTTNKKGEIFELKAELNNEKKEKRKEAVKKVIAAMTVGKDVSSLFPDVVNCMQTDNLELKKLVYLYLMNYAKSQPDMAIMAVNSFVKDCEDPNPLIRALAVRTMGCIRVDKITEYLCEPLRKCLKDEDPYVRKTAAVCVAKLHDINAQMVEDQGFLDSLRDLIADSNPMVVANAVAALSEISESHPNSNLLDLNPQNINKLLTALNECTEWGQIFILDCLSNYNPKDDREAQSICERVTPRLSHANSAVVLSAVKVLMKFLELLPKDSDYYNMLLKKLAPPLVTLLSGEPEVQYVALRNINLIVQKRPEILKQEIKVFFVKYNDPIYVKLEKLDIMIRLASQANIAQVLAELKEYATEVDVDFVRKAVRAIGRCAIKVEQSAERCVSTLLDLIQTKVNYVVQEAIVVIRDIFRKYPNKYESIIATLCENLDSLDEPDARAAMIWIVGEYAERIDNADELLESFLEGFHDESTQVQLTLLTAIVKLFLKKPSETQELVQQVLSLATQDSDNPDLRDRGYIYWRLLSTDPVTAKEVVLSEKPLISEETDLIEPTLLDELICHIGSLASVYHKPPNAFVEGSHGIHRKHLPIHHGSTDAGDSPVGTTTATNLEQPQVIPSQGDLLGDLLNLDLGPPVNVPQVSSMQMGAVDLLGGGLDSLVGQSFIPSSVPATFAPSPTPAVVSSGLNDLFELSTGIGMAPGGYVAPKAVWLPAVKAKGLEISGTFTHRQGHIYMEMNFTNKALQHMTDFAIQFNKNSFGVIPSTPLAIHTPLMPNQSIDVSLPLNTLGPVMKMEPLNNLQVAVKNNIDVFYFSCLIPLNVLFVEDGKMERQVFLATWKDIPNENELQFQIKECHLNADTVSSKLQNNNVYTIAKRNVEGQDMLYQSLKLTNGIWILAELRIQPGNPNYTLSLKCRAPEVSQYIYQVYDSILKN
Sequence of Integrin beta-1 (Homo sapiens) + Integrin alpha-4 (Homo sapiens) (P05556 whole entry, looked up): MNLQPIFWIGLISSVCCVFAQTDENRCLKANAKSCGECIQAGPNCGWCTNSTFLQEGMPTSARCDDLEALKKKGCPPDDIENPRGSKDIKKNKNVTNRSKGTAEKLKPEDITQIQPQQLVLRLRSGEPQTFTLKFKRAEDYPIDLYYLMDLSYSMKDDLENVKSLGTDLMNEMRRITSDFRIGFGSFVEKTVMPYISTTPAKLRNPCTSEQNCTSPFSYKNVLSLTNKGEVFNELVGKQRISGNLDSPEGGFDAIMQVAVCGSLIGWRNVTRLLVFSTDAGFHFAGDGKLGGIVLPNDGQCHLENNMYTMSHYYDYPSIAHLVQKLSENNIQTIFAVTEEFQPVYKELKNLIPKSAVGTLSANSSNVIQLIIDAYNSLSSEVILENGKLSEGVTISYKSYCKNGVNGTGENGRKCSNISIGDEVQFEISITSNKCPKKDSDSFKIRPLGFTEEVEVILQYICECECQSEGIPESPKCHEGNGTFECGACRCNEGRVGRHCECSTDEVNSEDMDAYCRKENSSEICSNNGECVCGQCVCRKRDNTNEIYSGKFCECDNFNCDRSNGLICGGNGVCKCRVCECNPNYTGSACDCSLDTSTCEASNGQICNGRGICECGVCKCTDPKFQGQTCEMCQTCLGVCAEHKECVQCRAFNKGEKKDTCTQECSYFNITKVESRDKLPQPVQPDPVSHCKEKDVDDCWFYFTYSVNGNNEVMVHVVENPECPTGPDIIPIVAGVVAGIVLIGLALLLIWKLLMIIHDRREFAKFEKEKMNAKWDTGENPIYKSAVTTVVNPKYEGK
Sequence of Integrin beta-1 (Homo sapiens) + Integrin alpha-4 (Homo sapiens) (P13612 whole entry, looked up): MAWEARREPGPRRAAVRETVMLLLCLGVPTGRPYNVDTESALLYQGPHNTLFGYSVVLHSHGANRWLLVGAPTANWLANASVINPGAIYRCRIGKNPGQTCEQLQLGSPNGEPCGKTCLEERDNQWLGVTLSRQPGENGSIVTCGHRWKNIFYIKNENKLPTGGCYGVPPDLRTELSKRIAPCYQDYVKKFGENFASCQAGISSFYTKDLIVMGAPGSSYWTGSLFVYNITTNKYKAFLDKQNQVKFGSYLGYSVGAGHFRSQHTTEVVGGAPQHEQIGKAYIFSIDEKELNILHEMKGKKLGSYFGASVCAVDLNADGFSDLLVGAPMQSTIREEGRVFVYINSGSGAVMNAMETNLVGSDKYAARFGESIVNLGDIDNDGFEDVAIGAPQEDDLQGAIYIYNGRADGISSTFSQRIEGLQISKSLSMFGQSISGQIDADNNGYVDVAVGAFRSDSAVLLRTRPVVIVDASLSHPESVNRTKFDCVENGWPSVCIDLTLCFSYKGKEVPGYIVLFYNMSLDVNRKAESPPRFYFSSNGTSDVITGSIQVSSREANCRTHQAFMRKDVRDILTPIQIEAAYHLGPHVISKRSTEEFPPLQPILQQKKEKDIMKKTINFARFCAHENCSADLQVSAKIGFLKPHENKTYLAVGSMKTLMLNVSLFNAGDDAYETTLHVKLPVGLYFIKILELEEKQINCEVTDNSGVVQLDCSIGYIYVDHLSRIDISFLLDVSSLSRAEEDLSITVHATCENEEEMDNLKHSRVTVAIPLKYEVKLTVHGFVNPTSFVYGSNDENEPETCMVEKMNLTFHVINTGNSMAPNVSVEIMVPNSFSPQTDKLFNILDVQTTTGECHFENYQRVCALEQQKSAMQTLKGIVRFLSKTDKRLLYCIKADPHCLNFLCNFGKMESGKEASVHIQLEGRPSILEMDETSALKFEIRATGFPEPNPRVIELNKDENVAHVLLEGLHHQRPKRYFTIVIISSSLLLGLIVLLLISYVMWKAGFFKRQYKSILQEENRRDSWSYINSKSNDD

As for `O=C(O)c1ccc(C(=O)C(=O)c2ccccc2)cc1`, the percent of DMSO control GFP in assay [1] was 104% (inactive). Also, the GFP response vs DMSO in [2] is 98.3% (inactive); in assay [4], 101% (inactive). Moreover, the percent response of DMSO control in assay [3] is 109% (inactive). Besides, in [5], the GFP response, % of DMSO is 102% (inactive). Moreover, the double positive events in [6] was 65.4%. Also, in assay [6], the vesicle binding response is 304% (inactive). The figures for the inhibition in [7], in assay [11] and in assay [15] were -17.1% (inactive), 1.48% (inactive) and -10% (inactive), respectively. Further, in assay [8], the superoxide response (% of plate) was 110% (inactive). In addition, the aptamer binding inhibition in [9] is 3% (inactive). Further, the response in [10] is 4.67% (inactive); in [12], 0.41% (inactive). The binding (% of control) in [13] was 96.6% (inactive). In assay [14], the efflux inhibition (fraction of control) was -0.01 (inactive). For the same molecule, in assay [16], the differentiation response was -6.6% (inactive).

`c1ccc(Nc2cccc3c(Nc4ccccc4)cccc23)cc1`: the percent of DMSO control GFP in assay [1] is 104% (inactive). The GFP response vs DMSO in assay [2] was 107% (inactive); in assay [4] it was 88.7% (inactive). In addition, the percent response of DMSO control in [3] was 105% (inactive). Besides, the GFP response, % of DMSO in assay [5] is 97.8% (inactive). Further, the double positive events in assay [6] was found to be 62%. Besides, in assay [6], the vesicle binding response was 284% (inactive). Besides, the inhibition (usually the drop in the measured response relative to a control, in per cent) in assay [7] was -28.5% (inactive); in [11] it was 21.9% (inactive); in assay [15] it was -26% (inactive). For the same molecule, the superoxide response (% of plate) in assay [8] was 98.3% (inactive). Further, the aptamer binding inhibition in [9] is 1% (inactive). For the same molecule, the response in [10] is 6.03% (inactive); in [12], 0.51% (inactive). Moreover, the binding (% of control) in assay [13] was 91.6% (inactive). Also, the efflux inhibition (fraction of control) in [14] was 0.18 (inactive). In addition, the differentiation response in assay [16] is 14.9% (inactive).

For the molecule `NC(=O)c1cnccn1`, in [1], the percent of DMSO control GFP is 101% (inactive). The GFP response vs DMSO in assay [2] and in assay [4] was 110% (inactive) throughout. In assay [3], the percent response of DMSO control was 92.5% (inactive). Further, in assay [5], the GFP response, % of DMSO is 111% (inactive). The double positive events in [6] was found to be 60.5%. Moreover, in assay [6], the vesicle binding response is 240% (inactive). Besides, the values for the inhibition in [7], in assay [11] and in [15] were 10.8% (inactive), -9.13% (inactive) and 2% (inactive), respectively. Besides, the superoxide response (% of plate) in assay [8] was 102% (inactive). In addition, the aptamer binding inhibition in assay [9] was 9% (inactive). The response was -6.65% (inactive) in [10] and 11.1% (inactive) in [12]. Also, the binding (% of control) in assay [13] is 102% (inactive). Moreover, the efflux inhibition (fraction of control) in [14] was -0.09 (inactive). For the same molecule, the differentiation response in assay [16] is 25.6% (inactive).

In the case of `CCOC(=O)C(NC(C)=O)C(O)c1ccc([N+](=O)[O-])cc1` (stereo not given), in [1], the percent of DMSO control GFP was 99.5% (inactive). Besides, the GFP response vs DMSO in assay [2] was 105% (inactive); in assay [4], 124% (inactive). In addition, the percent response of DMSO control in assay [3] was 85.3% (inactive). The GFP response, % of DMSO in assay [5] was 99.2% (inactive). In [6], this molecule showed a double positive events of 57.3%. In addition, in assay [6], the vesicle binding response was 211% (inactive). In addition, the inhibition in [7] was -3.16% (inactive); in [11], -1.65% (inactive); in [15], 6% (inactive). In addition, the superoxide response (% of plate) in [8] is 103% (inactive). Moreover, the aptamer binding inhibition in [9] is 0% (inactive). The response is 4.84% (inactive) in [10] and -1.89% (inactive) in assay [12]. Further, the binding (% of control) in assay [13] is 99.7% (inactive). For the same molecule, the efflux inhibition (fraction of control) in assay [14] was -0.21 (inactive). Also, the differentiation response in assay [16] is 32.8% (inactive).

Take `COc1ccc2c(c1O)Cc1ccccc1C2=O`: the percent of DMSO control GFP in assay [1] was 94.8% (inactive). Also, the GFP response vs DMSO in [2] was 139% (inactive); in assay [4], 84.7% (inactive). Moreover, the percent response of DMSO control in [3] was 110% (inactive). Also, the GFP response, % of DMSO in assay [5] was 92.4% (inactive). For the same molecule, the double positive events in [6] was determined as 56.5%. Besides, in assay [6], the vesicle binding response was 220% (inactive). The inhibition in [7] was -13.9% (inactive); in assay [11], 46.1% (inactive); in [15], 109% (active). In [8], the superoxide response (% of plate) was 117% (inactive). Besides, the aptamer binding inhibition in [9] was 0% (inactive). Further, the response in [10] is 0.34% (inactive); in assay [12], -2.94% (inactive). Besides, the binding (% of control) in assay [13] is 104% (inactive). Moreover, in assay [14], the efflux inhibition (fraction of control) is -0.06 (inactive). Besides, the differentiation response in [16] was -0.82% (inactive).

Values taken from PubChem BioAssay.
